PubChem BioAssay AID1159580 (chemical genetic matrix, 2015)
“And” between values parts separate entries of the source, which are not always exact repeats. Equal values may be shown once. The whole screen tested about 5,500 compounds, of which about 2,000 (36%) were called active. Inconclusive results (about 18%) are left out. Rule as the data show it: active = normalized growth mostly below about 0.91 (no sharp cut-off); inconclusive = no clear call, values can overlap the other calls; inactive = mostly above about 0.92. The list shows a part of the results.

Test: chemical genetic growth profiling, strain panel (AID 1159580);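 also: tested at 20 µM; growth read once vehicle control cultures reached saturation at 30 °C; 1 = growth at the plate median or of vehicle wells; lower values mean less growth of the strain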
Conditions: S. cerevisiae deletion strains, growth OD

Measured: normalized growth

Cc1cc(C(C)(C)CC(C)(C)C)ccc1OCCOCC[N+](C)(C)Cc1ccccc1
active: locus YAL013W, strain DEP1, stronger effect = lower value 0.056 | locus YAL021C, strain ccr4, stronger effect = lower value 0.0621 | locus YAL026C, strain drs2, stronger effect = lower value 0.0577 | locus YAL030W, strain snc1, stronger effect = lower value 0.0548 | locus YBL061C, strain skt5, stronger effect = lower value 0.0577 | locus YBR009C, strain hhf1, stronger effect = lower value 0.0593 | locus YBR021W, strain FUR4, stronger effect = lower value 0.0884 | locus YBR023C, strain chs3, stronger effect = lower value 0.0588 | locus YBR171W, strain sec66, stronger effect = lower value 0.0729 | locus YBR229C, strain ROT2, stronger effect = lower value 0.0513 | locus YBR231C, strain swc5, stronger effect = lower value 0.0584 | locus YBR279W, strain paf1, stronger effect = lower value 0.0568 | locus YCL011C, strain gbp2, stronger effect = lower value 0.0539 | locus YCL016C, strain dcc1, stronger effect = lower value 0.0604 | locus YCL029C, strain bik1, stronger effect = lower value 0.0578 | locus YCL061C, strain MRC1, stronger effect = lower value 0.0639 | locus YCL069W, strain vba3, stronger effect = lower value 0.0588 | locus YCR088W, strain abp1, stronger effect = lower value 0.0592 | locus YDL005C, strain med2, stronger effect = lower value 0.0722 | locus YDL035C, strain GPR1, stronger effect = lower value 0.0517 | locus YDL040C, strain nat1, stronger effect = lower value 0.0573 | locus YDL074C, strain BRE1, stronger effect = lower value 0.0803 | locus YDL101C, strain DUN1, stronger effect = lower value 0.0608 | locus YDL134C, strain PPH21, stronger effect = lower value 0.0535 | locus YDL185W, strain tfp1, stronger effect = lower value 0.0735 | locus YDL192W, strain arf1, stronger effect = lower value 0.0575 | locus YDR001C, strain nth1, stronger effect = lower value 0.0561 | locus YDR069C, strain doa4, stronger effect = lower value 0.0594 | locus YDR101C, strain arx1, stronger effect = lower value 0.0572 | locus YDR137W, strain rgp1, stronger effect = lower value 0.0892 | locus YDR159W, strain sac3, stronger effect = lower value 0.0785 | locus YDR162C, strain NBP2, stronger effect = lower value 0.0508 | locus YDR195W, strain ref2 0.112 | locus YDR297W, strain sur2, stronger effect = lower value 0.0548 | locus YDR318W, strain mcm21, stronger effect = lower value 0.0609 | locus YDR334W, strain swr1, stronger effect = lower value 0.0602 | locus YDR335W, strain msn5, stronger effect = lower value 0.0584 | locus YDR388W, stronger effect = lower value 0.0542 | locus YDR392W, strain spt3, stronger effect = lower value 0.0691 | locus YDR502C, strain sam2, stronger effect = lower value 0.0626 | locus YEL003W, strain gim4, stronger effect = lower value 0.0521 | locus YEL037C, strain rad23, stronger effect = lower value 0.0554 | locus YEL061C, strain CIN8 (second series), stronger effect = lower value 0.0588 | locus YEL061C, strain CIN8, stronger effect = lower value 0.0504 | locus YER015W, strain faa2, stronger effect = lower value 0.0619 | locus YER016W, strain bim1, stronger effect = lower value 0.0588 | locus YER110C, stronger effect = lower value 0.0699 | locus YER111C, strain swi4, stronger effect = lower value 0.0695 | locus YER155C, strain BEM2 (second series), stronger effect = lower value 0.0851 | locus YER155C, strain BEM2, stronger effect = lower value 0.0684 | locus YER167W, strain BCK2, stronger effect = lower value 0.0531 | locus YFR010W, strain ubp6, stronger effect = lower value 0.0641 | locus YGL078C, strain dbp3, stronger effect = lower value 0.0843 | locus YGL086W, strain mad1, stronger effect = lower value 0.0561 | locus YGL167C, strain pmr1, stronger effect = lower value 0.0723 | locus YGL173C, strain kem1, stronger effect = lower value 0.0635 | locus YGL227W, strain vid30, stronger effect = lower value 0.0611 | locus YGL240W, strain doc1, stronger effect = lower value 0.0709 | locus YGL248W, strain PDE1, stronger effect = lower value 0.05 | locus YGL253W, strain hxk2, stronger effect = lower value 0.0523 | locus YGR135W, strain pre9, stronger effect = lower value 0.0617 | locus YGR252W, strain gcn5, stronger effect = lower value 0.165 | locus YHR013C, strain ard1, stronger effect = lower value 0.0989 | locus YHR027C, strain rpn1, stronger effect = lower value 0.0592 | locus YHR030C, strain SLT2, stronger effect = lower value 0.0522 and 0.101 | locus YHR079C, strain IRE1 (second series), stronger effect = lower value 0.0549 | locus YHR079C, strain IRE1, stronger effect = lower value 0.104 | locus YHR094C, strain hxt1, stronger effect = lower value 0.0561 | locus YHR129C, strain ARP1, stronger effect = lower value 0.0578 | locus YHR142W, strain chs7, stronger effect = lower value 0.072 | locus YHR200W, strain rpn10, stronger effect = lower value 0.0568 | locus YIL066C, strain RNR3, stronger effect = lower value 0.054 | locus YIL073C, strain SPO22, stronger effect = lower value 0.12 | locus YIL125W, strain kgd1, stronger effect = lower value 0.0749 | locus YIR030C, strain dcg1, stronger effect = lower value 0.0563 | locus YJL092W, strain hpr5, stronger effect = lower value 0.0568 | locus YJL095W, strain BCK1 (second series), stronger effect = lower value 0.0554 | locus YJL095W, strain BCK1, stronger effect = lower value 0.0585 and 0.103 | locus YJL115W, strain asf1, stronger effect = lower value 0.0691 | locus YJL129C, strain trk1, stronger effect = lower value 0.0794 | locus YJL134W, strain LCB3, stronger effect = lower value 0.0506 | locus YJL154C, strain vps35, stronger effect = lower value 0.0594 | locus YJL164C, strain tpk1, stronger effect = lower value 0.057 | locus YJL166W, strain qcr8, stronger effect = lower value 0.0596 | locus YJL168C, strain set2, stronger effect = lower value 0.0557 | locus YJL187C, strain SWE1 (second series), stronger effect = lower value 0.0514 | locus YJL187C, strain SWE1, stronger effect = lower value 0.0563 | locus YJR043C, strain POL32, stronger effect = lower value 0.0648 | locus YJR066W, strain TOR1, stronger effect = lower value 0.00362 | locus YKL009W, strain mrt4, stronger effect = lower value 0.213 | locus YKL068W, stronger effect = lower value 0.172 | locus YKL085W, strain MDH1 (second series), stronger effect = lower value 0.0866 | locus YKL085W, strain MDH1, stronger effect = lower value 0.0866 | locus YKL160W, strain elf1, stronger effect = lower value 0.0603 | locus YKR001C, strain vps1, stronger effect = lower value 0.0608 | locus YKR026C, strain gcn3, stronger effect = lower value 0.0637 | locus YKR091W, strain srl3, stronger effect = lower value 0.0576 | locus YLL001W, strain dnm1, stronger effect = lower value 0.0592 | locus YLL026W, stronger effect = lower value 0.056 | locus YLL041C, strain sdh2, stronger effect = lower value 0.0575 | locus YLR027C, strain aat2, stronger effect = lower value 0.0549 | locus YLR039C, strain RIC1, stronger effect = lower value 0.0893 | locus YLR058C, strain SHM2, stronger effect = lower value 0.052 | locus YLR102C, strain apc9, stronger effect = lower value 0.0571 | locus YLR113W, strain HOG1, stronger effect = lower value 0.119 | locus YLR221C, strain rsa3, stronger effect = lower value 0.0575 | locus YLR258W, strain gsy2, stronger effect = lower value 0.0566 | locus YLR262C, strain YPT6 (second series), stronger effect = lower value 0.0719 | locus YLR262C, strain YPT6, stronger effect = lower value 0.0979 | locus YLR268W, strain sec22, stronger effect = lower value 0.0813 | locus YLR320W, strain mms22, stronger effect = lower value 0.0724 | locus YLR330W, strain CHS5, stronger effect = lower value 0.0528 | locus YLR342W, strain FKS1 (second series), stronger effect = lower value 0.0706 | locus YLR342W, strain FKS1, stronger effect = lower value 0.0618 | locus YLR357W, strain rsc2, stronger effect = lower value 0.114 | locus YLR370C, strain arc18, stronger effect = lower value 0.0577 | locus YLR371W, strain rom2, stronger effect = lower value 0.0597 | locus YLR384C, strain iki3, stronger effect = lower value 0.0598 | locus YLR418C, strain cdc73, stronger effect = lower value 0.0929 | locus YML016C, strain PPZ1, stronger effect = lower value 0.0514 | locus YML032C, strain rad52, stronger effect = lower value 0.0687 | locus YML120C, strain ndi1, stronger effect = lower value 0.0557 | locus YML124C, strain tub3, stronger effect = lower value 0.0571 | locus YMR058W, strain fet3, stronger effect = lower value 0.0582 | locus YMR078C, strain ctf18, stronger effect = lower value 0.0671 | locus YMR125W, strain sto1, stronger effect = lower value 0.073 | locus YMR129W, stronger effect = lower value 0.0561 | locus YMR205C, strain PFK2, stronger effect = lower value 0.0818 | locus YMR223W, strain ubp8, stronger effect = lower value 0.0638 | locus YMR231W, strain pep5, stronger effect = lower value 0.0634 | locus YMR307W, strain GAS1, stronger effect = lower value 0.113 | locus YNL067W, strain RPL9B, stronger effect = lower value 0.051 | locus YNL071W, strain lat1, stronger effect = lower value 0.0592 | locus YNL153C, strain GIM3, stronger effect = lower value 0.0542 | locus YNL183C, strain NPR1, stronger effect = lower value 0.00188 | locus YNL209W, strain ssb2, stronger effect = lower value 0.0576 | locus YNL233W, strain BNI4, stronger effect = lower value 0.0574 | locus YNL248C, strain rpa49, stronger effect = lower value 0.0804 | locus YNL250W, strain rad50, stronger effect = lower value 0.109 | locus YNL271C, strain bni1, stronger effect = lower value 0.0656 | locus YNL298W, strain CLA4, stronger effect = lower value 0.0604 | locus YNL307C, strain MCK1, stronger effect = lower value 0.0681 | locus YNL322C, strain KRE1 (second series), stronger effect = lower value 0.0636 | locus YNR049C, strain mso1, stronger effect = lower value 0.0552 | locus YNR052C, strain pop2, stronger effect = lower value 0.0587 | locus YOL006C, strain TOP1, stronger effect = lower value 0.115 | locus YOL147C, strain pex11, stronger effect = lower value 0.0557 | locus YOR001W, strain rrp6, stronger effect = lower value 0.0651 | locus YOR061W, strain CKA2, stronger effect = lower value 0.0485 | locus YOR069W, strain VPS5, stronger effect = lower value 0.0867 | locus YOR070C, strain gyp1, stronger effect = lower value 0.0566 | locus YOR080W, strain dia2, stronger effect = lower value 0.0634 | locus YOR083W, strain WHI5, stronger effect = lower value 0.0581 | locus YOR106W, strain vam3, stronger effect = lower value 0.0627 | locus YOR136W, strain idh2, stronger effect = lower value 0.0687 | locus YOR144C, strain elg1, stronger effect = lower value 0.0552 | locus YOR184W, strain ser1, stronger effect = lower value 0.0763 | locus YOR231W, strain MKK1, stronger effect = lower value 0.103 | locus YOR265W, strain rbl2, stronger effect = lower value 0.055 | locus YOR270C, strain vph1, stronger effect = lower value 0.0945 | locus YOR290C, strain snf2, stronger effect = lower value 0.0584 | locus YOR316C, strain cot1, stronger effect = lower value 0.056 | locus YPL051W, strain arl3, stronger effect = lower value 0.0608 | locus YPL055C, strain LGE1, stronger effect = lower value 0.0718 | locus YPL078C, strain atp4, stronger effect = lower value 0.0619 | locus YPL106C, strain sse1, stronger effect = lower value 0.0907 | locus YPL240C, strain hsp82, stronger effect = lower value 0.057 | locus YPL256C, strain CLN2, stronger effect = lower value 0.105 | locus YPR119W, strain clb2, stronger effect = lower value 0.0584 | locus YPR141C, strain kar3, stronger effect = lower value 0.0826 | locus YPR163C, strain tif3, stronger effect = lower value 0.0658 | locus YPR167C, strain met16, stronger effect = lower value 0.059 | strain wtn01, stronger effect = lower value 0.0645
